Screening results from PubChem.
Sampled rows, rich in hits. Any-hit rate of the full collection: about 4.6%.
D1 antag – antagonists of human D1 dopamine receptor; activity change, negative = inhibition, % at 10 µM; HEK293 TREx D1 cells, calcium flux, dopamine EC80; stronger effect = lower value; 3.2% of 360,000 active; AID 504652; in the data active means activity change below about -30%
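Using tetracycline-induced force-coupled D1 Hek293 cells and a calcium dye, signals were followed for 180 s after compound, then for 180 s after EC80 dopamine, to detect inhibitors.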
TRHR ag – activates the human TRH receptor. P34981. TRHR cells, calcium flux fluo-8, FDSS agonist mode. activation, % at 2 µM. 0.18% of 360,000 active. AID 493084
Target sequence (P34981 whole entry, looked up): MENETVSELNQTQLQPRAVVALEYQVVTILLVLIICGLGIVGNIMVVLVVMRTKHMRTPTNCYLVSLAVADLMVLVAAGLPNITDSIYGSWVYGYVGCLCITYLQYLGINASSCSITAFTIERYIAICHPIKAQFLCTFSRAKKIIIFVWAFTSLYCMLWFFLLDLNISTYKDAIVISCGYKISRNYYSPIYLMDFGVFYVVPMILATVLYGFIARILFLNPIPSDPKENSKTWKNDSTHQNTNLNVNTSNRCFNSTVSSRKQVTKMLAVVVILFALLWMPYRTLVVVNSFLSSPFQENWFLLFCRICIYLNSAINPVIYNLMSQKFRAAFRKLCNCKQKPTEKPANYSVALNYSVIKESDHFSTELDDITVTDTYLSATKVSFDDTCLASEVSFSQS
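Agonist-mode FDSS calcium read (Ex 480/Em 530, 1 s cycles) in 1536-well TRHR cells with fluo-8 dye, after 10-cycle baseline and 23 nL compound addition; TRH at EC20 (10 nM final) added afterwards for the enhancer phase.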
Epigenetic derep – regulators of epigenetic silencing causing reporter derepression in mouse cells. murine LDR cells, GFP reporter derepression, 30 h. Potency, µM (titrated, usually from 53.9 µM), actives largely listed as activators. 0.2% of 280,000 active; active means well fitted activation curve with a large enough effect; further: nearly all actives have a fitted effect of over 60% in size
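Murine LDR cells bearing a silenced CMV-driven GFP reporter were exposed to compound for 30 h at 37 C. After PBS washes, GFP-positive cells (20-120 um objects) counted by laser-scanning microplate cytometry.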
D1 potentiator – human D1 dopamine receptor positive modulation; 0.036% of 360,000 active; HEK293 TREx D1 cells, calcium flux, dopamine EC20 potentiation; potentiation, % at 10 µM; in the data active means potentiation above about 30%
TRHR PAM – allosterically enhances the human TRH receptor | P34981 | TRHR cells, fluo-8 calcium fluorescence, EC20 TRH enhancement | enhancement, % at 2 µM | 0.66% of 360,000 active; in the data active means enhancement above about 30%
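TRHR-expressing cells loaded with fluo-8 calcium dye were read kinetically (ex 480/em 530) during compound addition, then stimulated with an EC20 of TRH (10 nM final). Enhancement of the Gq-mediated intracellular calcium response was scored.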
D1 agonist – agonists of human D1 dopamine receptor; P21728; HEK293 T-REx D1 cells, calcium flux, agonist mode; activation, % at 2 µM; 1% of 360,000 active
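Agonism was scored from calcium flux recorded over 180 s (1 read/s) after pintool compound addition, following a 10-cycle baseline. Cells were inducible force-coupled HEK293 TREx D1, plated overnight at 30 C and loaded with no-wash calcium dye.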
Of the large screens only hits and unclear results are named; the others gave an inactive call; ! = repeats disagree. Unless noted, no stated cut-off is given here; in the data, active means activation above about 30%; inactive means the rest.

N=c1oc2ccc(Br)cc2cc1C(=O)NCc1ccccc1	none (no result: Epigenetic derep)
CCN(CC)CCCNC(=O)c1ccc2c(c1)N(Cc1c(F)cccc1Cl)C(=O)c1ccccc1S2	D1 agonist 45
COC(=O)c1cc(=O)c2cccc(OC)c2[nH]1	none
COc1ccc([N+](=O)[O-])cc1COc1ccc2c(-c3ccccc3)cc(=O)oc2c1	D1 antag -32.9
Cc1cccc(NC(=O)Cn2c(=O)n(Cc3ccccc3)c(=O)c3sc4ccccc4c32)c1	none
COc1ccc(NC(=O)c2sc3nc4c(c(-c5ccc(OC)cc5)c3c2N)C(=O)CC(C)(C)C4)cc1	D1 antag -36
COc1ccc(-c2noc(CSc3nnc(C)n3-c3cccc(C)c3)n2)cc1	D1 antag -34.3
COc1ccc(Cl)cc1NC(=O)CSc1nc2sccc2c(=O)[nH]1	none
Nc1nc(-c2cccs2)c(CC(=O)O)s1	D1 antag -38
COc1ccc2cc(C(=O)N/N=C/c3sc4ccccc4c3O)ccc2c1	TRHR ag 32.6, D1 agonist 108.3
CCN1C(=O)c2ccccc2Sc2ccc(NC(=O)c3ccc(C)c(F)c3)cc21	D1 antag -72
COc1ccc2c(c1)C(C)=CC(C)(C)N2S(=O)(=O)c1ccc(NC(C)=O)cc1	none (no result: Epigenetic derep)
COc1cc2c(c(O)c1OC)-c1c(cc(OC)c(OC)c1OC)C[C@@H](C)[C@@H](C)C2	D1 antag -40
CCCN1C(=O)/C(=C2/C=Cc3ccccc3N2CC)SC1=S	none
CN(C)CCNC(=O)Cc1ccc(NC(=O)N2CCCCc3ccccc32)cc1	none
Cn1cc(CN2CCC(CO)(CCCc3ccccc3)CC2)c(-c2ccccc2)n1	D1 agonist 47.0
N#Cc1c(NC(=O)C2CCCO2)sc2c1CCCCCC2 (centres undefined)	D1 antag -31.8
COCCNc1cc(N2CCN(C3CCCCC3)CC2)c2noc3c2c1C(=O)c1ccccc1-3	none
CC(=O)N1CC=CC1(CC(C)C)C(=O)NCc1ccccn1 (centres undefined)	none (no result: D1 antag, TRHR ag, D1 potentiator, TRHR PAM, D1 agonist)
O=C1CCCN1CCCNc1ncnc2c1[nH]c1ccc(Cl)cc12	D1 antag -88
CC(=O)Nc1ccc2c(COC(=O)[C@H](C)N3C(=O)C4CCCCC4C3=O)cc(=O)oc2c1 (some centres undefined)	none
CC(=O)Nc1cccc(NC(=O)c2c(-c3ccccc3)c(-c3ccccc3)nn(C)c2=O)c1	none
C=CCOc1ccc(CN(C)c2ccc(S(=O)(=O)N3CCN(C)CC3)cc2[N+](=O)[O-])cc1	D1 antag -36 (no result: Epigenetic derep)
CCOc1ccc(NC(=O)CSc2nc(-c3cccc(Cl)c3)nc3c2Cc2c(CO)cnc(C)c2O3)cc1	none
O=C1C2CCCN2C(=O)N1CCCN1CCN(c2ccc([N+](=O)[O-])cc2)CC1 (centres undefined)	none (no result: Epigenetic derep)
Cc1cccc(CSC(Nc2ccc(F)cc2)=C(C#N)C#N)c1	D1 antag -35
COc1ccc2c(c1)c(N1CCCC1=O)c(C(=O)Nc1cc(C)c(Cl)cc1OC)n2C	none
COc1ccc(-n2cc(C(=O)N(C)c3cc(C)ccc3OC)c3ccccc3c2=O)cc1	none
CCCCn1c(CN2CCN(c3cccc(Cl)c3)CC2)nc2c1c(=O)[nH]c(=O)n2C	none
CN1CCc2c(sc(NC(=O)c3ccc(S(=O)(=O)N4CCCCCC4)cc3)c2C(N)=O)C1	TRHR ag 51.3 (no result: Epigenetic derep)
CCOC(=O)C1(CCOc2ccccc2)CCN(Cc2ccc(OC)c(O)c2)CC1	D1 antag -71 (no result: Epigenetic derep)
NNC(=O)c1sccc1OCc1ccc(F)cc1	none
Cc1ccc(CSc2nncn3c2cc2sccc23)cc1	none
Cc1ccc(CN(C(=O)COc2ccc(C(C)C)cc2)C2CCS(=O)(=O)C2)o1 (centres undefined)	none
Cc1cccc(C(c2sc3nc(-c4ccco4)nn3c2O)N2CCN(Cc3ccccc3)CC2)c1 (centres undefined)	none (no result: D1 antag)
CN1CCN(C(=O)c2cnn(-c3cccc(Cl)c3)c2C2CCN(C(=O)OC(C)(C)C)CC2)CC1	none
COc1ccc(-c2nc(CSCC(=O)N3CCN(c4cccc(C)c4C)CC3)c(C)o2)cc1OC	none
COc1ccc(OC)c(NC(=O)C(C)n2c(=O)c(-c3ccccc3NC(C)=O)nc3ccccc32)c1 (centres undefined)	none
Cn1nnc2cc(C(=O)NC(C)(C)C)ccc21	none
O=C(Nc1nnc(/C=C/c2ccccc2)s1)c1ccco1	TRHR PAM 34
Cc1ccc(-n2c(C)cc(/C=N/NC(=O)Cn3c4ccccc4c(=O)c4ccccc43)c2C)cc1	TRHR PAM 32.6
CCc1ccc(NC(=O)N2CCN(Cc3nc4ccc(C)cc4o3)CC2)cc1	none
Cc1ccc(OCCSc2nc3ccccc3n2CC(=O)N2CCCCC2)c(C)c1	D1 antag -43.6
O=[S+]([O-])(c1c(F)cccc1F)N1CCN([S+](=O)([O-])c2c(F)c(F)c(F)c(F)c2F)CC1	none (no result: Epigenetic derep)
CC1CN(CC(=O)N2CCc3[nH]c4ccccc4c3C2)CC(C)O1 (centres undefined)	D1 antag -44.2
Cc1cc(OCC(=O)N[C@@H](CSCc2ccccc2)C(=O)O)c2c(C)c(C)c(=O)oc2c1	TRHR PAM 41 (no result: Epigenetic derep)
CCCCN(C)C(=O)c1ccc2c(c1)N(Cc1cccc(Cl)c1)C(=O)c1ccccc1S2=O (centres undefined)	none
Cc1cc(Br)ccc1NC(=O)CN(C)C(=O)c1ccc(-n2cncn2)c([N+](=O)[O-])c1	D1 antag -41 (no result: Epigenetic derep, D1 potentiator)
Cc1ccc(C)c(Cn2c(=O)n(Cc3ccc4c(c3)OCO4)c(=O)c3oc4ccccc4c32)c1	none
CCc1ccc(S(=O)(=O)c2nnn3c2nc(Nc2cc(OC)ccc2OC)c2sccc23)cc1	none
CC(c1ccccc1)C1CC(=O)N(CC(=O)O)C1=O (centres undefined)	D1 antag -32
CN1CC(=O)N(CC(=O)Nc2cccc(C#N)c2)c2ccccc2C1=O	none
COc1ccc(C2NC(=O)C(C#N)=C(S)N2c2cccc(C)c2)cc1OC (centres undefined)	D1 antag -61.4
O=C(NCCCN1CCCC1=O)c1cccc(S(=O)(=O)N2CCN(c3ccccc3)CC2)c1	D1 antag -44 (no result: Epigenetic derep)
Cc1ccc(C(=O)CCS(=O)(=O)c2ccc(Br)cc2)cc1	none (no result: Epigenetic derep)
CSc1ccc(C2NC(=O)CCC2[N+](=O)[O-])cc1 (centres undefined)	D1 antag -32.8 (no result: Epigenetic derep)
Cn1cccc1/C=C1/SC(=S)N(CC(=O)O)C1=O	none
